HEK293 viab: cell viability loss counter-screen. 0.12% of 150,000 active. HEK-293-SNCA-luc viability, GF-AFC fluorescence, 24 h. AID 1671193. Potency, µM (highest dose often 57.1 µM), for inactives: top-dose activity change, negative = cytotoxicity, most hits filed as cytotoxic;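 further: 0% = DMSO-treated cells and -100% = medium-only wells without cells; nearly all actives have a fitted effect of over 30% in size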
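Cytotoxicity counterscreen: after 24 h compound treatment of genome-edited SNCA-luciferase HEK-293 cells, live-cell protease substrate GF-AFC read by fluorescence after 30 min; activity scaled between DMSO (0%) and medium-only (-100%), curves Hill-fitted.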
NPR1 antag: blocks ANP-stimulated signaling of human Npr1 receptor | AID 1347048 | HEK293 hNpr1 GloSensor cGMP, ANP-stimulated luminescence | P16066 | 1.6% of 76,000 active | Potency, µM (highest dose often 46.3 µM), for the others: top-dose activity change, negative = inhibition, usual class: inhibitors; calls by dose curve; further: nearly all actives have a fitted effect of over 60% in size
Target sequence (P16066 whole entry, looked up): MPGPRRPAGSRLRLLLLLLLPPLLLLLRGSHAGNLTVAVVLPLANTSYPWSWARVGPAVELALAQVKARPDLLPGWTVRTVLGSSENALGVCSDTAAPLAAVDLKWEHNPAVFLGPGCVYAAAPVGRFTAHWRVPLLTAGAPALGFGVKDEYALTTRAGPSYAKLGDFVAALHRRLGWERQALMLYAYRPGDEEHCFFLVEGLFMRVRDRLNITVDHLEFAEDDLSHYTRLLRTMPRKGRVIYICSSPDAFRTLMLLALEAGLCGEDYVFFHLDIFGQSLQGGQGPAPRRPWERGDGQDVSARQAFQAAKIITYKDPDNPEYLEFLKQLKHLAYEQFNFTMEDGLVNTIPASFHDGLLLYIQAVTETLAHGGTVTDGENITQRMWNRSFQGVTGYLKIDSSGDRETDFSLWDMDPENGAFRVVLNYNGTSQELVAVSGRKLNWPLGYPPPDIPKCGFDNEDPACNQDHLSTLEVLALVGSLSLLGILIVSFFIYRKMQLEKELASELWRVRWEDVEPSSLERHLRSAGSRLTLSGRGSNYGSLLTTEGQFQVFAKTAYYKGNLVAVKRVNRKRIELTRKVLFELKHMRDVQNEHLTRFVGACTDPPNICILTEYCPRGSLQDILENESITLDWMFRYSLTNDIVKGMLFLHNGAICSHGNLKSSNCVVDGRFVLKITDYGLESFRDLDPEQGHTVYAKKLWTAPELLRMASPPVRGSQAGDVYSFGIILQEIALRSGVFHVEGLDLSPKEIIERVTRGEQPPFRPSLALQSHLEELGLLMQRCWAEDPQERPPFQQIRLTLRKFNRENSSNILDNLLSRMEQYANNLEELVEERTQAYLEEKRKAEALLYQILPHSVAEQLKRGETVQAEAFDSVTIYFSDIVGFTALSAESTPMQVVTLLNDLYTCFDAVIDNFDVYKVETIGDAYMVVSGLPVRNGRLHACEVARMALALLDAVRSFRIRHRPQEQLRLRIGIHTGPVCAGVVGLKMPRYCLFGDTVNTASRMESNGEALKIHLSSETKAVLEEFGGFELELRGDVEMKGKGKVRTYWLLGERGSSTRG
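HEK293 cells stably expressing human Npr1 and cGMP GloSensor pGS-40F, loaded 2 h with 2% GloSensor reagent, given compound 30 min at room temperature. Luminescence read before and 20 min after 0.1 nM hNppA.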
Luciferase inh: blocks purified firefly luciferase enzyme activity; P08659; purified P. pyralis luciferase, luminescence, biochemical; Potency, µM (top dose mostly 115 µM), actives largely listed as inhibitors; 2.5% of 76,000 active; AID 1347043; further: nearly all actives have a fitted effect of over 65% in size
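FLuc 10nM, D-luciferin 10uM, ATP 10uM, Mg acetate 10mM, Tris acetate pH 7.5, Tween/BSA; cpd qHTS; enzyme added last; CCD luminescence.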
3T3 cytotox: NIH 3T3 cell cytotoxicity; NIH 3T3 viability, CellTiter-Glo ATP luminescence, 48-72 h; Potency, µM (series often up to 96.7 µM), inactives show at the highest dose activity change, negative = cytotoxicity, usual class: inhibitors; 4.3% of 94,000 active; AID 1345082; further: nearly all actives have a fitted effect of over 55% in size
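NIH 3T3 cells at 400 cells/well received 23 nL of compound by pintool and were incubated 48 or 72 h at 37 °C. Viability was read as ATP-coupled CellTiter-Glo luminescence.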
SNCA expr inh: SNCA gene expression inhibition; HEK-293 SNCA-luciferase knock-in, luminescence, 24 h; Potency, µM (titrated, usually from 57.2 µM), for the others: at the top dose activity change, negative = inhibition, most hits filed as inhibitors; 0.17% of 140,000 active; AID 1671194;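 further: plate controls were DMSO cells for no effect and cell-free wells for full effect; nearly all actives have a fitted effect of over 45% in size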
HEK cytotox: kills HEK 293 cells; HEK 293 viability, ATP luminescence (CellTiter-Glo), 48-72 h; Potency, µM (titrated, usually from 115 µM), inactives show top-dose activity change, negative = cytotoxicity, most hits filed as inhibitors; 6.6% of 94,000 active; further: nearly all actives have a fitted effect of over 60% in size
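qHTS cytotoxicity; HEK 293, 250 cells/well; compound pinned; 48 or 72 hr, 37 degree Celsius, 5% CO2, 95% humidity; CellTiter-Glo, 10 min RT; luminescence (ATP).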
An asterisk follows results filed as active; i = inactive; u = inconclusive; x = not tested or not shown; ! = a repeat was not active; [ ] = dose if it differs, or a comment. Sampled rows, rich in hits. Any-hit rate of the full collection: about 7.2%. Unless noted, the call rests on the fitted dose curve; in most records, active means well fitted curve in the direction sought with a large enough effect; inconclusive means small, poorly fitted or top-dose-only effect, or another doubt; inactive means no such curve, though single readings can be large; an effect the other way counts as inactive or inconclusive. Unless noted, on the % scale 0 is the no-effect control and ±100 the full control effect; potency means the concentration at half of the fitted maximal effect.

SMILES	HEK293 viab	NPR1 antag	Luciferase inh	3T3 cytotox	SNCA expr inh	HEK cytotox
COc1ccc(-c2ccc(C(=O)NCc3ccccc3F)cc2)nn1	x	x	x	u	x	112µM*
COC(=O)NC1CCN(c2nc3ncccc3o2)C1 (stereo unspecified)	-4%[87.6 µM]	x	x	-2%[138 µM]	5%[87.6 µM]	i
CN1C(=O)CCC2(CNC(=O)NC3CCCC3)CCC=C12 (stereo unspecified)	0%	4%	i	0%	4%	i
CNC(=O)c1cc(-c2cnn(C)c2C)cc2c1OCCN2Cc1cccnc1	u	1%[70.6 µM]	i	45µM*	13%[87.6 µM]	-4%[172 µM]
COCCOc1ccc2c(n1)CCN(C(=O)NCCC(C)C)C2	-11%[12.5 µM]	4%	14µM*	-20%	117%	-15%
C#CCN(C)C(=O)[C@@H]1CCCN1[C@@H](C(=O)NC)c1ccc(OC)cc1	4%[87.6 µM]	-8%[70.6 µM]	i	-14%[174 µM]	-4%[87.6 µM]	-6%[172 µM]
O=C(c1ccccc1F)N1CCC2(CC1)Cc1ccccc1NC2=O	3%	0%	i	u	14%	50µM*
O=C1[C@H]2CN(Cc3ccc(F)c(F)c3)C[C@H]2C(=O)N1Cc1ccc2c(c1)OCO2	7%	5%	i	-26%	-20%	-29%
CC1=CC2/C=C(\C)CC[C@@H](O)[C@@H](O)[C@@H]3O[C@@H]3C(=O)[C@]23C(=O)N[C@@H](CC(C)C)[C@@H]3[C@@H]1C (stereo partly specified)	-4%[23.9 µM]	x	x	x	x	x
Cn1cc(-c2cnc3[nH]cc(CC(=O)NCc4cccc(F)c4)c3c2)cn1	-1%[87.6 µM]	-1%[70.6 µM]	i	25µM*	21%[87.6 µM]	u
Cc1nn2c(c1-c1cccc3cn[nH]c13)N(C(=O)Cc1ccccc1)CCC2	-12%[87.6 µM]	-25%[70.6 µM]	i	45µM*	2%[87.6 µM]	-26%[172 µM]
O=C(NCc1ccccc1Cl)C1CCN(C(=O)c2ccc(-c3cccs3)cc2)CC1	x	x	x	40µM*	x	u
FC(F)(F)c1ccc2c(c1)nc1n2[C@@H](CNCc2c[nH]c3ccccc23)COC1	-12%[87.6 µM]	-17%[70.6 µM]	i	u	-4%[87.6 µM]	89µM*
CC(C)CNC(=O)CCC[C@@H]1[C@H]2CCCN3CCC[C@@H](CN1C(=O)c1cccnc1)[C@@H]23	-6%	-2%	i	-7%	-3%	-1%
CCC(Cn1ccnc1)NC(=O)c1cccc(NCc2ccc(F)cc2)c1 (stereo unspecified)	-3%	-2%	i	u	-5%	u
O=C(COc1ccccc1)N[C@H]1CO[C@H]2[C@@H]1OC[C@@H]2Nc1nccc(-c2ccco2)n1	-8%[87.6 µM]	-1%[70.6 µM]	i	89µM*	-6%[87.6 µM]	u
Cc1ccc(NC(=O)c2ccc(N(Cc3ccccc3)S(C)(=O)=O)cc2)cc1	2.8µM*	x	x	x	21%	x
CN(Cc1cccc(F)c1)Cc1cccn1C	-1%[87.6 µM]	15%[70.6 µM]	i	-3%[174 µM]	u	-22%[230 µM]
O=C(N[C@H]1CO[C@H]2[C@@H]1OC[C@@H]2Nc1nccc(-c2cccs2)n1)C1CCCCC1	-26%[87.6 µM]	u	i	u	u	u
OC[C@H]1CCN(Cc2ccc(-c3cccc(Cl)c3Cl)o2)C[C@@H]1O	u	10µM*	u	-20%	-30%	u
Cc1ccc2nc(CO[C@H]3CN(Cc4ccc(Cl)cc4)C[C@H]3F)[nH]c2c1	-12%[87.6 µM]	u	i	u	-28%[87.6 µM]	89µM*
c1cnc2nc(-c3ccsc3)[nH]c2c1	-17%[87.6 µM]	3%[70.6 µM]	u	u	22%[87.6 µM]	126µM*!
COCCn1c2c(c(=O)n1-c1ccccc1)CCN(C(=O)c1cccc(O)c1)C2	-7%[87.6 µM]	-5%[70.6 µM]	i	u	8%[87.6 µM]	-40%[172 µM]
Cc1c(NC(=O)c2ccc(Cl)cc2)cc(C(C)C)c(O)c1S(=O)(=O)c1ccc(Cl)cc1	-8%	x	x	x	124%	x
COc1ccc(CN2Cc3[nH]cnc3C[C@H]2C(=O)NC2CCCCC2)c2ccccc12	-27%[87.6 µM]	-19%[70.6 µM]	i	63µM*	-1%[87.6 µM]	u
CNC(=O)c1cc(-c2ccc(F)cc2OC)cc2c1OCCN2Cc1cccnc1	-25%[87.6 µM]	-6%[70.6 µM]	i	u	27%[87.6 µM]	u
